Among the data in PubChem BioAssay (NCI) are growth inhibition values, retold here.

Experiment [1] can be described thus: NCI Yeast Anticancer Drug Screen. Data for the rad50 strain (AID 155).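 Note: 0% = growth of vehicle-only cultures of the same strain.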 The conditions noted are these: S. cerevisiae rad50 strain growth inhibition; at 50.0 µM; stronger effect = higher value. Summed up:
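DNA repair mutant yeast, compound exposure, growth read-out; inhibition is taken relative to vehicle.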

Experiment [2] in a line: NCI Yeast Anticancer Drug Screen. Data for the mec2-1 strain (AID 157). The conditions noted are these: S. cerevisiae mec2-1 strain, at 50.0 µM, stronger effect = higher value. Summed up: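 Strain: mec2-1 (DNA repair/cell cycle alteration). Compound exposure, then growth measured; inhibition expressed relative to vehicle.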
Experiment [3] is described as follows: NCI Yeast Anticancer Drug Screen. Data for the sgs1 mgt1 strain (AID 161).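 Note: 0% = growth of cultures given vehicle only.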 As to conditions: S. cerevisiae sgs1 mgt1 strain, at 50.0 µM, stronger effect = higher value. In outline:
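Genetically altered yeast, compound exposure, growth inhibition relative to vehicle.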

Experiment [4] is described as follows: NCI Yeast Anticancer Drug Screen. Data for the cln2 rad14 strain (AID 165).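 Note: 0% = growth equal to vehicle treated cultures.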 The conditions noted are these: S. cerevisiae cln2 rad14 strain, at 50.0 µM, stronger effect = higher value. In outline:
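Compounds are applied to the cln2 rad14 yeast strain, and growth is then compared with that of vehicle-treated cultures to give inhibition.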

Experiment [5] can be described thus: NCI Yeast Anticancer Drug Screen. Data for the bub3 strain (AID 167). The conditions noted are these: S. cerevisiae bub3 mutant strain, at 50.0 µM, stronger effect = higher value. Summed up:
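In this screen, a yeast mutant lacking normal mitotic checkpoint function is challenged with compound. Relative growth versus vehicle gives the inhibition value.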

The nature of experiment [6]: NCI Yeast Anticancer Drug Screen. Data for the mlh1 rad18 strain (AID 175). As to conditions: S. cerevisiae mlh1 rad18 strain growth inhibition; at 50.0 µM; stronger effect = higher value. In outline: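 Read-out is yeast growth inhibition, calculated against vehicle-only controls. The compound was applied to a strain engineered with DNA damage repair alterations.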

Molecules are shown by their SMILES. The panel holds about 79,000 compounds, 15% with a hit somewhere; the sample as a whole holds those more often. Values without a mark were called inactive. Active and inactive are the calls of the source. Cut-off read from the data, not from the text of the source: active = growth inhibition above about 70%; inactive = the rest.

Consider `CC1=CC(=N/S(=O)(=O)c2ccccc2)/C2CC(C)=C(C)CC2/C1=N\S(=O)(=O)c1ccccc1` (stereo not given), for which the growth inhibition is 82.6% (active) in experiment [1]; 78.6% (active) in experiment [2]; 93% (active) in experiment [3]; 56.6% in experiment [4]; 81.2% (active) in experiment [5]; 85.3% (active) in experiment [6].

As for `COC(=O)/C=C(\C)CC(O)/C=C(\C)CCC=C(C)C` (stereo not given), the growth inhibition in experiment [1] is 21.1%; in experiment [2], 49.1%; in experiment [3], 75.1% (active); in experiment [4] it was 12.8%; in experiment [5], 60.5%; in experiment [6], -23.1%.

As to `Cc1cc(C)c(-c2no/c(=N\S(=O)(=O)c3ccc(Cl)cc3)o2)c(C)c1`, the growth inhibition in experiment [1] is -10%; in experiment [2], -4.1%; in experiment [3] it was 0.75%; in experiment [4] it was 26%; in experiment [5], -13.1%; in experiment [6] it was 3.85%.

For the molecule `CCCCCCCCCC(=O)N/N=C/c1ccccc1Cl`, the growth inhibition in experiment [1] is 9.95%; in experiment [2] it was 36.1%; in experiment [3], 29.6%; in experiment [4], -9.5%; in experiment [5], 19.3%; in experiment [6], 30.4%.

As for `CCOC(=O)C(=O)Nc1ccccc1OCC`, the growth inhibition in experiment [1] was 3.3%; in experiment [2] it was 11.2%; in experiment [3] it was -11.2%; in experiment [4] it was -27.7%; in experiment [5], 0.9%; in experiment [6], 4.2%.

Consider `Cc1ccc(C2=Nc3cccc4cccc(c34)N2)cc1`, for which the growth inhibition in experiment [1] was -40%; in experiment [2], -71.7%; in experiment [3] it was -26.3%; in experiment [4], 11.1%; in experiment [5], -2.2%; in experiment [6] it was -8.85%.

Consider `COc1ccccc1Nc1n[nH]c(=S)s1`, for which the growth inhibition in experiment [1] is 11.5%; in experiment [2], -5.9%; in experiment [3], 58.5%; in experiment [4], 16.9%; in experiment [5] it was 14.1%; in experiment [6], 5.05%.

In the case of `O=S(=O)([O-])c1ccc2c[n+]3ccccc3cc2c1`, the growth inhibition was -16.1% in experiment [1]; 5% in experiment [2]; -0.95% in experiment [3]; -44.6% in experiment [4]; 6.1% in experiment [5]; -10.3% in experiment [6].

Consider `CCN(CCC#N)C(=S)Nc1ccc(C)c(C)c1`, for which the growth inhibition was -9% in experiment [1]; -8.55% in experiment [2]; 0% in experiment [3]; 1% in experiment [4]; -8.6% in experiment [5]; 0.1% in experiment [6].

Consider `N#C/C(=C1/Sc2c(nc[nH]c2=O)N1c1ccccc1)c1nc2ccccc2[nH]1`, for which the growth inhibition is -34.6% in experiment [1]; -14.4% in experiment [2]; -51.9% in experiment [3]; -8.1% in experiment [4]; -40% in experiment [5]; -41.9% in experiment [6].

As to `CS(=O)(=O)N(CCC#N)c1ccc(/C=N/NC(=O)CC(=O)Nc2cccc(Cl)c2)cc1`, the growth inhibition was -6.75% in experiment [1]; 18.1% in experiment [2]; 10.7% in experiment [3]; 19.6% in experiment [4]; -6.15% in experiment [5]; 8.65% in experiment [6].

As to `Cc1ccc(N=NC(=O)NNc2ccc(C)c([N+](=O)[O-])c2)cc1[N+](=O)[O-]`, the growth inhibition is 55% in experiment [1]; 3.9% in experiment [2]; 17.6% in experiment [3]; 16.1% in experiment [4]; 6.45% in experiment [5]; 32.4% in experiment [6].

Consider `Cc1cccc2c1C1c3ccccc3C(=O)CC1CC2=O` (stereo not given), for which the growth inhibition was 14.9% in experiment [1]; 30% in experiment [2]; 22.9% in experiment [3]; 25.7% in experiment [4]; 11% in experiment [5]; 35.2% in experiment [6].

In the case of `CCCCCCCCCCCCOC(=O)NCCCl`, the growth inhibition is -53% in experiment [1]; -106% in experiment [2]; -57% in experiment [3]; -224% in experiment [4]; -27.6% in experiment [5]; -60.1% in experiment [6].

For the molecule `CCN(CC)CCNc1ccccc1`, the growth inhibition in experiment [1] is -0.45%; in experiment [2], -13%; in experiment [3], -8.55%; in experiment [4], -48.4%; in experiment [5], -4.9%; in experiment [6], 14.7%.

In the case of `C=C(C)[C@H]1C[C@@H](O)[C@H]2O[C@@]2(C)C1`, the growth inhibition in experiment [1] was -8.05%; in experiment [2], -8.35%; in experiment [3], -25.9%; in experiment [4], -13.8%; in experiment [5] it was 0.8%; in experiment [6], -2.85%.

As to `Cc1cc2c(cc1C)[n+](=O)c(C(=O)/C=C/c1ccc3c(c1)OCO3)c(C)n2[O-]`, the growth inhibition in experiment [1] is 5.85%; in experiment [2], 13.4%; in experiment [3] it was 10.1%; in experiment [4], 28.8%; in experiment [5], 1.35%; in experiment [6], 0.15%.

Regarding `O=C1OC(c2cccc(Cl)c2)=N/C1=C\c1ccc(O)cc1`, the growth inhibition in experiment [1] is 15.8%; in experiment [2], 9.85%; in experiment [3], 15.6%; in experiment [4], 8.35%; in experiment [5], 1.45%; in experiment [6], -3.2%.

Turning to `O=C(NCCN1CCCCC1)c1ccc(I)cc1`, the growth inhibition was 9.2% in experiment [1]; 0.95% in experiment [2]; 24.8% in experiment [3]; 10.2% in experiment [4]; 22.4% in experiment [5]; 8.6% in experiment [6].

As for `O=C(NCCCCl)c1c(O)c2ccccc2[nH]c1=O`, the growth inhibition is 58.8% in experiment [1]; 25.5% in experiment [2]; 52% in experiment [3]; 18.1% in experiment [4]; 46.2% in experiment [5]; 27.8% in experiment [6].
